Results filed as inconclusive are left out. The source made the active and inactive calls. The call rests on the fitted dose curve; in most records, active means well fitted cell-killing curve with a large enough effect; inconclusive means small, poorly fitted or top-dose-only effect, or effect the other way; inactive means no such curve, though single readings can be large or run the other way.
What was measured:
[1] = Quantitative High-Throughput drug screen in 47 multiple myeloma cell lines against the NCATS MIPE library collection: XG1_PLB cell viability assay (AID 1919866); further: nearly all actives have a fitted effect of over 35% in size
Method in brief: (§1)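 Myeloma cells (500/well) treated with MIPE 4.0 compounds for 48 h at 37 °C, 5% CO2. Viability read as ATP via CellTiter-Glo luminescence after 5 min at RT; DMSO-only wells = 100%, media-only = 0% viability.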

[2] = Quantitative High-Throughput drug screen in 47 multiple myeloma cell lines against the NCATS MIPE library collection: UTMC2_PLB cell viability assay (AID 1919868); further: nearly all actives have a fitted effect of over 55% in size
Method in brief: as §1

[3] = Quantitative High-Throughput drug screen in 47 multiple myeloma cell lines against the NCATS MIPE library collection: PE2_PLB cell viability assay (AID 1919869); further: nearly all actives have a fitted effect of over 35% in size
Method in brief: as §1

[4] = Quantitative High-Throughput drug screen in 47 multiple myeloma cell lines against the NCATS MIPE library collection: OPM2_DSMZ cell viability assay (AID 1919872); further: nearly all actives have a fitted effect of over 30% in size
Method in brief: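 Viability readout: CellTiter-Glo luminescence following 5 min room-temperature incubation with reagent. Prior exposure: 48 h, 37C, humidified 5% CO2, 500 cells per well.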

[5] = Quantitative High-Throughput drug screen in 47 multiple myeloma cell lines against the NCATS MIPE library collection: KMS11_JCRBsus cell viability assay (AID 1919873); further: nearly all actives have a fitted effect of over 50% in size
Method in brief: as §1

[6] = Quantitative High-Throughput drug screen in 47 multiple myeloma cell lines against the NCATS MIPE library collection: KMS28BM_JCRB cell viability assay (AID 1919874); further: nearly all actives have a fitted effect of over 35% in size
Method in brief: as §1

[7] = Quantitative High-Throughput drug screen in 47 multiple myeloma cell lines against the NCATS MIPE library collection: VP6_DJ cell viability assay (AID 1919867); further: nearly all actives have a fitted effect of over 40% in size
Method in brief: as §1

[8] = Quantitative High-Throughput drug screen in 47 multiple myeloma cell lines against the NCATS MIPE library collection: PCM6_Riken cell viability assay (AID 1919870); further: nearly all actives have a fitted effect of over 30% in size
Method in brief: as §1

[9] = Quantitative High-Throughput drug screen in 47 multiple myeloma cell lines against the NCATS MIPE library collection: RPMI8226_ATCC cell viability assay (AID 1919871); further: nearly all actives have a fitted effect of over 30% in size
Method in brief: as §1

Measured: Potency
Potency means the concentration at half of the fitted maximal effect.

C[C@@H]1CN(c2c(F)c(N)c3c(=O)c(C(=O)O)cn(C4CC4)c3c2F)C[C@H](C)N1
not listed: [7] | [8] | [9]
inactive: all other assays above

CC(N)C12CC3CC(CC(C3)C1)C2 (stereo not given)
not listed: [2]
inactive: all other assays above

CCN(CC)CC#CCOC(=O)C(O)(c1ccccc1)C1CCCCC1 (stereo not given)
inactive: [1] | [2] | [3] | [4]

CCOc1cc(N)c(Cl)cc1C(=O)NCC1CN(Cc2ccc(F)cc2)CCO1 (stereo not given)
not listed: [6] | [7] | [8]
inactive: all other assays above

CC(C)OC(=O)C(C(=O)OC(C)C)=C1SC=CS1
not listed: [2] | [8] | [9]
inactive: all other assays above

COC(=O)Nc1nc2ccc(S(=O)c3ccccc3)cc2[nH]1 (stereo not given)
active: [1] 8.33 µM | [7] 13.2 µM | [5] 8.33 µM

CC1=CC(=O)c2ccccc2C1=O
active: [1] 23.5 µM | [7] 16.6 µM | [3] 4.18 µM | [4] 20.9 µM | [5] 18.7 µM

CN(CCOc1ccc(CC2SC(=O)NC2=O)cc1)c1ccccn1 (stereo not given)
not listed: [2] | [9]
inactive: all other assays above

COc1cc([C@@H]2c3cc4c(cc3[C@H](O)[C@H]3COC(=O)[C@H]23)OCO4)cc(OC)c1OC
not listed: [6] | [7] | [9]
inactive: all other assays above

O=C(NCC1CN(c2ccc(N3CCOCC3=O)cc2)C(=O)O1)c1ccc(Cl)s1 (stereo not given)
not listed: [5] | [7] | [8]
inactive: all other assays above

CCCCc1oc2ccc(NS(C)(=O)=O)cc2c1C(=O)c1ccc(OCCCN(CCCC)CCCC)cc1
active: [1] 11.8 µM | [7] 7.43 µM | [3] 23.5 µM | [8] 11.8 µM | [9] 16.6 µM | [4] 23.5 µM | [5] 11.8 µM | [6] 13.2 µM

NC(=O)N1c2ccccc2CC(=O)c2ccccc21
inactive: [1] | [7] | [3] | [9] | [4]

CCCCS(=N)(=O)CCC(N)C(=O)O (stereo not given)
active: [1] 13.2 µM | [7] 7.43 µM
not listed: [2] | [8]
inactive: all other assays above

NS(=O)(=O)c1cc2c(cc1Cl)NC(C(Cl)Cl)NS2(=O)=O (stereo not given)
not listed: [2] | [8] | [9]
inactive: all other assays above

O=C(O)c1cc(=O)[nH]c(=O)[nH]1
not listed: [2] | [6] | [9]
inactive: all other assays above

NC(N)=NC(N)=NCCc1ccccc1
active: [1] 7.43 µM | [7] 10.5 µM | [3] 16.6 µM | [6] 7.43 µM

Cc1ncc([N+](=O)[O-])n1CCO
inactive: [1] | [7] | [8] | [4] | [6]

CN1CCN(c2c(F)cc3c(=O)c(C(=O)O)cn4c3c2OCN4C)CC1
not listed: [7] | [8] | [9]
inactive: all other assays above

CC1CC2C3CCC4=CC(=O)C=C[C@]4(C)[C@@]3(F)[C@@H](O)C[C@]2(C)[C@@]1(O)C(=O)CO (stereo not given in full)
inactive: [1] | [3] | [4] | [6]
active: [7] 0.209 µM | [8] 0.118 µM

CO[C@@]12[C@H](COC(N)=O)C3=C(C(=O)C(C)=C(N)C3=O)N1C[C@@H]1N[C@@H]12
active: [1] 20.9 µM | [7] 20.9 µM | [3] 20.9 µM | [8] 20.9 µM | [4] 26.4 µM | [5] 2.96 µM | [6] 6.62 µM

Nc1nc(N)nc(-c2cc(Cl)ccc2Cl)n1
active: [7] 6.62 µM
inactive: [1] | [8] | [9] | [4]

CCCN[C@H]1CCc2nc(N)sc2C1
inactive: [1] | [3] | [4] | [5] | [6]
active: [7] 18.7 µM

Cc1nnc(NS(=O)(=O)c2ccc(N)cc2)s1
active: [1] 1.32 µM | [7] 0.187 µM | [5] 9.35 µM | [6] 4.18 µM
inactive: [3]

CCC(=O)O[C@]1(C(=O)SCF)[C@H](C)C[C@H]2[C@@H]3C[C@H](F)C4=CC(=O)C=C[C@]4(C)[C@@]3(F)[C@@H](O)C[C@@]21C
active: [1] 14.8 µM | [7] 33.2 µM | [9] 0.0019 µM
inactive: [3] | [5] | [6]

CN(C)CCc1c[nH]c2ccc(C[C@H]3COC(=O)N3)cc12
not listed: [2] | [3] | [8]
inactive: all other assays above

CNNCc1ccc(C(=O)NC(C)C)cc1
inactive: [1] | [7] | [3] | [8] | [6]
active: [4] 8.33 µM

N=C(N)c1ccc(OCCCCCOc2ccc(C(=N)N)cc2)cc1
active: [1] 4.69 µM | [7] 2.09 µM | [3] 5.9 µM | [8] 5.9 µM | [6] 5.9 µM

O=C(O)c1cn(C2CC2)c2cc(N3CCNCC3)c(F)cc2c1=O
not listed: [2]
inactive: all other assays above

CCCc1cc(C(N)=S)ccn1
not listed: [2]
inactive: all other assays above

CCN1CCCC1CNC(=O)c1cc(S(N)(=O)=O)ccc1OC (stereo not given)
inactive: [1] | [9] | [4] | [5] | [6]
active: [7] 5.9 µM

O=C(O)C1CCCN(CCC=C(c2ccccc2)c2ccccc2)C1 (stereo not given)
inactive: [1] | [3] | [4] | [5] | [6]

O=S(=O)(O)CCS
inactive: [1] | [2] | [4] | [5] | [6]

CC(C)(C#N)c1cc(Cn2cncn2)cc(C(C)(C)C#N)c1
not listed: [2] | [7] | [8]
inactive: all other assays above

COC(c1ccccc1)(c1ccccc1)[C@H](Oc1nc(C)cc(C)n1)C(=O)O
not listed: [7] | [8] | [9]
inactive: all other assays above

CNS(=O)(=O)CCc1ccc2[nH]cc(C3CCN(C)CC3)c2c1
active: [1] 0.743 µM | [2] 1.05 µM | [3] 1.66 µM
inactive: [4] | [5] | [6]

CCc1cc(C(N)=S)ccn1
not listed: [2] | [3] | [7]
inactive: all other assays above

COc1c(N2CCNC(C)C2)c(F)cc2c(=O)c(C(=O)O)cn(C3CC3)c12 (stereo not given)
inactive: [1] | [8] | [4] | [5] | [6]

CNS(=O)(=O)Cc1ccc2[nH]cc(CCN(C)C)c2c1
inactive: [1] | [8] | [4] | [5] | [6]
active: [3] 14.8 µM

CC[C@H](NC(C)C)[C@H](O)c1ccc(O)c2[nH]c(=O)ccc12
inactive: [1] | [2] | [8] | [4] | [6]

COc1cc(NS(=O)(=O)c2ccc(N)cc2)nc(OC)n1
not listed: [2] | [7] | [8]
inactive: all other assays above

COCCCOc1cc(C[C@@H](C[C@H](N)[C@@H](O)C[C@H](C(=O)NCC(C)(C)C(N)=O)C(C)C)C(C)C)ccc1OC
inactive: [1] | [3] | [4] | [5] | [6]

CCn1cc(C(=O)O)c(=O)c2cc(F)c(N3CCNCC3)nc21
not listed: [3] | [5] | [7]
inactive: all other assays above

Nc1nc(N)c2nc(CNc3ccc(C(=O)NC(CCC(=O)O)C(=O)O)cc3)cnc2n1 (stereo not given)
active: [1] 0.0332 µM | [5] 0.0526 µM | [6] 0.0296 µM

CO[C@@H]1[C@@H](OC(N)=O)[C@@H](O)[C@H](Oc2ccc3c(O)c(NC(=O)c4ccc(O)c(CC=C(C)C)c4)c(=O)oc3c2C)OC1(C)C
active: [1] 5.9 µM | [3] 6.62 µM | [6] 9.35 µM

CC1=C(C(=O)O)N2C(=O)[C@@H](NC(=O)C(N)c3ccccc3)[C@H]2SC1 (stereo not given in full)
not listed: [1] | [9]
inactive: all other assays above

CC(C)C1CCC(C(=O)N[C@H](Cc2ccccc2)C(=O)O)CC1 (stereo not given in full)
inactive: [1] | [3] | [8] | [6]
active: [9] 23.5 µM | [4] 0.0093 µM | [5] 16.6 µM

CN(C)CCc1c[nH]c2ccc(CS(=O)(=O)N3CCCC3)cc12
active: [1] 20.9 µM
inactive: [9] | [6]

O=c1oc2c(O)c(O)cc3c(=O)oc4c(O)c(O)cc1c4c23
inactive: [1] | [3] | [8] | [4] | [5]

COc1ccc(-c2ccc3cc(C(=O)O)ccc3c2)cc1C12CC3CC(CC(C3)C1)C2
inactive: [1] | [4] | [5]

N[C@@H](Cc1ccc(O)c(O)c1)C(=O)O
inactive: [1] | [6]

CN1CCN(c2c(F)cc3c(=O)c(C(=O)O)cn(CCF)c3c2F)CC1
inactive: [1] | [3] | [8] | [4] | [6]

CCN(CC)CCn1c(=O)c(Cc2ccc(OC)cc2)nc2ccccc21
not listed: [2] | [7] | [9]
inactive: all other assays above

NCCCC(O)(P(=O)(O)O)P(=O)(O)O
active: [6] 14.8 µM
inactive: [1] | [3] | [4]

OCc1ccc(-c2nn(Cc3ccccc3)c3ccccc23)o1
active: [9] 4.18 µM
not listed: [2] | [7]
inactive: all other assays above

Source: PubChem BioAssay (NCATS)
